The source of these data is PubChem BioAssay AID651965 (National Center for Advancing Translational Sciences (NCATS), 2013).

The structures appear in SMILES notation. About 6,400 (1.9%) of roughly 340,000 compounds were called active. Where a call stands in place of a potency, no number is given. Not shown: some 4% with an inconclusive outcome. Calls come from the whole dose curve; as a rule, active = well fitted falling curve with a large enough effect; inconclusive = small, poorly fitted or top-dose-only effect; inactive = no such curve, though single readings can be large or run the other way. Many of the other results were omitted from the sample, so actives are more common in it than they were.
Potency is the fitted concentration of half-maximal effect.

Sequence of ATP-dependent Clp protease proteolytic subunit (Bacillus subtilis (strain 168)) (P80244 whole entry, looked up): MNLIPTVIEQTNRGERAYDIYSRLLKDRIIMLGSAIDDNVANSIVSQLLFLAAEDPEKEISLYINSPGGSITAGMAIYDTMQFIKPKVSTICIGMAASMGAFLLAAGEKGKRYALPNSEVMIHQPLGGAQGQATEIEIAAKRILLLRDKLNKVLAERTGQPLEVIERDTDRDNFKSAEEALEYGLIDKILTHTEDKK

The experiment addresses ATP-dependent Clp protease proteolytic subunit (Bacillus subtilis (strain 168)) (UniProt P80244). Description: qHTS Assay for Activators of ClpP. Note: the source files actives as falling curves though it sought activators and does not explain the sign; nearly all actives have a fitted effect of over 65% in size. Conditions: purified B. subtilis ClpP, FRET peptide cleavage, 20 min; series mostly up to 57.5 µM. The method in brief:
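Buffer: 100 mM Tris/HCl pH8, 100 mM KCl, 0.05% low protease BSA, 2.5% glycerol, 0.01% Tween-20. ClpP 10 microg/mL final; 20 min RT; delta FRET normalized to ADEP and DMSO controls.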
In the case of `Cc1cc(=O)oc2cc(NC(=O)C3CC(=O)N(Cc4ccccc4)C3)ccc12` (stereo unspecified), the Potency entry was “inactive”.
The result for `Cc1ccc(N2CC(C(=O)N3CCC4(CC3)CC(=O)c3ccccc3O4)CC2=O)cc1C` (stereo unspecified) reads 28.2 µM (active); that for `CN(C)CCNC(=O)c1ccc(-c2cn3c(-c4ccc(Oc5ccccc5)cc4)cnc3cn2)cc1`, “inactive”.
The result for `CCOC(=O)N1CCC(NC(=O)CCc2cn(C)c3ccccc23)CC1` reads “inactive”; that for `CN[C@H]1C[C@H]2c3cc(Oc4ccccc4C)ccc3CCN2C(=O)[C@H]1[C@H](C)O`, “inactive”.
`COc1cccc(C(=O)c2cc3ccc(O)cc3oc2=O)c1`: the Potency result is “inactive”.
Regarding `C[C@H]1CN([C@@H](C)CO)C(=O)c2cc(C3=CCCCC3)cnc2O[C@@H]1CN(C)C(=O)Cc1ccccc1`, the Potency result was “inactive”.
As for `O=C(c1ccc2c(=O)n(Cc3ccco3)c(=S)[nH]c2c1)N1CCCC1`, the Potency entry was “inactive”.
In the case of `Cc1nnc(SCC(=O)N2c3ccccc3C(C)(c3ccc(Cl)cc3)CC2(C)C)s1` (stereo unspecified), the Potency is 31.6 µM (active).
For the molecule `CC(=O)NC(c1ccccc1)c1nc(-c2ccccc2C)cs1` (stereo unspecified), the Potency result is “inactive”.
On to `Cc1ccc(Cn2cc(CN3CC(N4CCN(C)CC4)CS3(=O)=O)nn2)cc1` (stereo unspecified), for which the Potency result is “inactive”.
As to `COc1ccc(C(=O)N2CCC(C(=O)Nc3ccc(C)cc3)CC2)cc1`, the Potency entry is “inactive”.
`NCCCNC(=S)NCCCN(Cc1ccc(Cl)cc1)c1ccc(Br)cn1`: the Potency entry is “inactive”.
`O=C(Cn1nc(C(F)(F)F)c2c1CCC2)NCc1ccc(F)cc1`: the Potency result was “inactive”.
In the case of `C=CCNC(=O)CSc1nc2sc(C)c(C)c2c(=O)[nH]1`, the Potency result is “inactive”.
For the molecule `CCOC(=O)c1cnc(COc2ccccc2Cl)[nH]c1=O`, the Potency entry is “inactive”.
As to `N#Cc1nc(COc2ccc(Cl)cc2)oc1N1CCCC1`, the Potency entry is “inactive”.
In the case of `CC(C)(C)c1ccc(S(=O)(=O)NC(=O)C2(C)CCN2C(=O)CC2CC2)cc1` (stereo unspecified), the Potency entry is “inactive”.
For `COc1cc([N+](=O)[O-])ccc1NC(=O)CN1CCCC1`, the Potency result is “inactive”.
The value for `COc1ccc2[nH]c3c(=O)n(Cc4ccco4)cnc3c2c1` was 25.1 µM (active); that for `COc1cc(/C=N/NC(=O)CNC(=O)c2ccncc2)ccc1OC(C)=O` was “inactive”.
On to `COC(=O)c1ccc2nc(-c3cccc(Br)c3)c(Cc3ccc(OC)cc3C)n2c1`, for which the Potency entry was “inactive”.
The value for `CNC(=O)/C(=C\C=C\c1ccccc1)NC(=O)c1ccc([N+](=O)[O-])cc1` was “inactive”; that for `CS(=O)c1ccc(/C=C2\C=Cc3ccccc32)cc1` (stereo unspecified) was “inactive”.
As to `COc1ccc(C2CC(c3cccs3)=NN2C(=O)COC(=O)c2cc3ccccc3cc2O)cc1OC` (stereo unspecified), the Potency entry is “inactive”.
As to `CCNC(=O)C1CCCN(C(=O)c2ccc(OC)cc2OC)CC1` (stereo unspecified), the Potency result is “inactive”.
Consider `COCCn1c(=S)[nH]c2cc(C(=O)NCCc3ccc(OC)c(OC)c3)ccc2c1=O`, for which the Potency result was “inactive”.
Turning to `CCc1c(C)nc2cc(-c3cccs3)[nH]n2c1=O`, the Potency is 22.4 µM (active).
As for `CC(C)NC(=O)C1(C)CCCCCN1C(=O)c1ccc(-c2ccccc2)cc1` (stereo unspecified), the Potency entry is “inactive”.
Turning to `C=C1C(=O)[C@]23C[C@H]1CCC2[C@@]1(C)C(C[C@@H]3O)[C@](C)(C(=O)O)CC[C@@H]1O` (stereo partly specified), the Potency result is “inactive”.
Turning to `COc1ccc(C(=O)NC(C)CCc2ccccc2)c(OC)c1` (stereo unspecified), the Potency entry was “inactive”.
The result for `Cc1ccc(-n2c(N)c(C(=O)N3CCOCC3)sc2=S)c(C)c1` reads “inactive”; that for `Nc1ncnc2nnsc12`, “inactive”; that for `Cc1nc(SCC(=O)NC2CCCCC2C)c(C#N)c(C)c1C` (stereo unspecified), “inactive”.
With `CCCCCc1c(Cc2ccccc2)ncn1CCc1ccccc1OC`, the Potency entry was “inactive”.
Turning to `c1ccc(-n2nc3ccccc3n2)cc1`, the Potency was 25.1 µM (active).
Consider `Cc1nn(-c2nc(-c3ccccc3)cc(C(F)(F)F)n2)c(C)c1Cl`, for which the Potency entry was “inactive”.
As for `CC1=C(C)CC2C(=O)N(c3cccc4ccccc34)C(=O)C2C1` (stereo unspecified), the Potency result was “inactive”.
With `CC(=O)Nc1cccc(Nc2ccc(C#N)cc2)c1`, the Potency entry was “inactive”.
The value for `CCOC(=O)c1c(-c2ccc(OC)cc2)oc2ccc(OCc3ccc(C(=O)OC)cc3)cc12` was “inactive”.
Regarding `C#CCNC(=O)C[C@@H]1C[C@@]2(C(=O)OCC)CCCC=C2N(Cc2ccco2)C1=O`, the Potency entry was “inactive”.
In the case of `O=C(O)Cc1ccc(NCc2ccccc2Cl)cc1`, the Potency was 8.91 µM (active).
Take `COC(=O)[C@]12CCCCC=C1N(Cc1ccco1)C(=O)[C@H](CC(=O)NCC1CCCCC1)C2`: the Potency entry was “inactive”.
In the case of `Cc1ccccc1NC(=S)N(CCCN1CCOCC1)Cc1cccs1`, the Potency was 28.2 µM (active).
With `CCOc1ccc(CC(=O)NC2CCN(Cc3ccccc3)CC2)cc1`, the Potency entry is “inactive”.
In the case of `Cc1cccc(C)c1-n1nnnc1C1(C)CCC(=O)N1CCOc1ccccc1` (stereo unspecified), the Potency entry was “inactive”.
In the case of `COc1ccccc1C(=O)Nc1ccc(NC(=O)c2ccco2)c(C)c1`, the Potency result was “inactive”.
In the case of `Cc1nn(Cc2ccccc2)c(C)c1C(=O)NCCCN1CCCC1=O`, the Potency entry was “inactive”.
With `CC(C)Nc1nc(NCCOc2ccccc2Cl)c2sccc2n1`, the Potency result is “inactive”.
Regarding `CCCCN1CC(N2CCN(Cc3cccc(C)c3)CC2)CS1(=O)=O` (stereo unspecified), the Potency result was “inactive”.
`S=c1[nH]c(=S)c2n[nH]nc2[nH]1`: the Potency entry is “inactive”.
In the case of `COC(=O)[C@@]12C[C@@H](CC(=O)NCCCCc3ccccc3)C(=O)N(Cc3ccccc3)C1=CCC(C)(C)C2`, the Potency result was “inactive”.
As for `CC(C)(C)c1ccc(C(=O)NCc2ccco2)cc1`, the Potency result is “inactive”.
In the case of `Cc1ccc(S(=O)(=O)N2CCN(c3ccccc3)CC2)cc1C`, the Potency is 17.8 µM (active).
With `CCCCNC(=O)Cn1c(SCc2cccc(Cl)c2)nc2ccncc21`, the Potency entry was “inactive”.
The result for `O=C(Cc1ccc(Cl)cc1)Nc1ccc2nn(-c3ccc(Cl)cc3)nc2c1` reads “inactive”; that for `CCC(c1nnnn1-c1ccc2c(c1)OCCO2)N1CCN(c2ccc(C(F)(F)F)cn2)CC1` (stereo unspecified), “inactive”; that for `COc1cccc(NC(=O)CN2CCN(c3nc(-c4cccc(OC)c4)cs3)CC2)c1`, 17.8 µM (active).
The result for `CN(C)c1ccc(/C=N\Nc2ccc([N+](=O)[O-])cc2[N+](=O)[O-])cc1Cl` reads “inactive”; that for `CCn1cc(/C=C(\NC(=O)c2ccc(C)cc2)C(=O)NCCN2CCOCC2)c2ccccc21`, “inactive”; that for `CCCc1ccc(S(=O)(=O)N2CCN(C(=O)c3cc(C)on3)CC2)cc1`, “inactive”.
Regarding `OC(Cc1ccc2ccccc2n1)c1ccc(Cl)c(Cl)c1` (stereo unspecified), the Potency result is “inactive”.
`O=C(NCc1ccc(F)cc1)c1ccc(Cn2c(SCc3ccc(F)cc3)nc3cccnc32)cc1`: the Potency is 28.2 µM (active).
The value for `CCCCCCCNc1ccc(/C=C/c2ccnc3ccccc23)cc1` was “inactive”.
For `O=S(=O)(c1ccc(Br)cc1)c1nnn2c1nc(NC1CCCCCC1)c1sccc12`, the Potency entry is “inactive”.
The result for `Cc1cccc(C(=O)NC(=S)N2CCN(c3ccc([N+](=O)[O-])cc3)CC2)c1` reads “inactive”; that for `CCn1c2ccccc2c2cc(NC(=O)COC(=O)c3cc(S(=O)(=O)N4CCCCC4)ccc3Cl)ccc21`, 10 µM (active); that for `CC(=O)C1=C(O)C(=O)N(c2ccc(Br)cc2)C1c1ccc([N+](=O)[O-])cc1` (stereo unspecified), “inactive”.
Regarding `Fc1ccc(CSc2nc(NCc3ccccc3)c3ccccc3n2)cc1`, the Potency result was “inactive”.
The value for `Cc1nc2ccn(Cc3cccnc3)c(=O)c2cc1C(=O)N1CCN(c2ccccc2F)CC1` was 25.1 µM (active).
The result for `Nc1[nH]c(C(=O)c2ccccc2)c(-c2ccncc2)c1C(=O)NCc1cccc2ccccc12` reads “inactive”.
The result for `COc1ccc(C(=O)NCC2CCCO2)cc1S(=O)(=O)NCc1ccc(Cl)cc1` (stereo unspecified) reads “inactive”; that for `OC[C@@H]1CN(Cc2ccncc2)C[C@H](n2cnc3c(N4CCN(c5ccccc5)CC4)ncnc32)O1`, “inactive”.
Take `Clc1ccc(Cc2nnc(-c3cccs3)o2)cc1`: the Potency result was “inactive”.
Consider `O=C(NCc1ccccc1Cl)c1csc([C@@H]2O[C@H](CO)[C@@H](O)[C@H]2O)n1`, for which the Potency result is “inactive”.
For `OCC(O)C(O)C(O)C(O)C=Nc1ccc(/C=C/c2ccnc3ccccc23)cc1` (stereo unspecified), the Potency result is “inactive”.
Regarding `CSCCC(c1nnnn1Cc1ccccc1)N1CCN(C/C=C/c2ccccc2)CC1` (stereo unspecified), the Potency entry was “inactive”.
As to `CN(C)c1ccc(CSc2ccccc2)cc1`, the Potency was 12.6 µM (active).
`COc1cccc(C(=O)Nc2ccc3oc(-c4ccc5ccccc5c4)nc3c2)c1`: the Potency result was “inactive”.
On to `CCC(=O)Nc1cccc(-c2nc3cc(C)ccc3o2)c1`, for which the Potency result is “inactive”.
On to `COC(=O)Cc1ccc(OC2(C)CCN(Cc3ccc4c(c3)OCCO4)C2)cc1` (stereo unspecified), for which the Potency result was “inactive”.
The value for `O=C(NCCN1CCOCC1)c1cc(-c2cccs2)nc2ccccc12` was 28.2 µM (active); that for `Cc1ccc(-c2nc(SCc3ccc(Br)cc3)n3[nH]c(=O)cc3n2)cc1` was “inactive”.
On to `COC(=O)CSc1nc(C)c2ccc(OC)cc2n1`, for which the Potency is 25.1 µM (active).
The result for `OC[C@@H]1CN(Cc2ccc(-c3ccccc3)cc2)C[C@H](n2cnc3c(NC4CCCC4)ncnc32)O1` reads “inactive”.
Regarding `CCN(CC)CCn1c(N)c(S(=O)(=O)c2ccccc2)c2nc3ccccc3nc21`, the Potency entry is “inactive”.
For `CCC(C)n1[nH]c(=O)c2c(C)cc(C)nc21` (stereo unspecified), the Potency entry was “inactive”.
Take `CC(=O)c1ccc(Nc2nc(C(N)c3ccccc3Cl)cs2)cc1` (stereo unspecified): the Potency result was “inactive”.
`c1ccc(-c2ccc3c(c2)NC(C2Nc4cc(-c5ccccc5)ccc4O2)O3)cc1` (stereo unspecified): the Potency result was “inactive”.
As to `COc1ccc(CN(Cc2ccccc2)C(=O)c2ccc(O)cc2)cc1COc1ccc(NC(C)=O)cc1`, the Potency entry was “inactive”.
Take `COC(=O)c1ccc(CN2C(=O)C(Cc3ccccc3)ON=C2c2ncccc2C)o1` (stereo unspecified): the Potency result was “inactive”.
As for `CC(C)Nc1ccc(-n2nc3ccccc3[n+]2[O-])cc1`, the Potency was 28.2 µM (active).
Consider `Cc1cccc(N(CC(=O)Nc2ccc(-c3nc4ccc(C)cc4s3)cc2)S(C)(=O)=O)c1`, for which the Potency was 15.8 µM (active).
For `CCOC(=O)[C@]12CCC=C1N(Cc1ccccc1)C(=O)[C@H](CC(=O)N1CCCC1)C2`, the Potency result is “inactive”.
The value for `CCOC(=O)c1c(NC(=O)COc2cc(C)ccc2C(C)C)sc(C)c1C` was “inactive”; that for `NC1=CC(=O)C(=O)c2cccnc21` was “inactive”.
On to `O=C(CC1Nc2ccccc2NC1=O)Nc1ccccc1` (stereo unspecified), for which the Potency result was “inactive”.
Take `CCC1OC(C2CC2)CC2=C1C(=O)OC(C)(C)O2` (stereo unspecified): the Potency result is “inactive”.
For `CCC(Oc1ccccc1)C(=O)NCc1cccnc1` (stereo unspecified), the Potency is 35.5 µM (active).
For the molecule `Cn1c(=O)c2c(n3c4ccccc4nc13)NC(=O)CC2c1cccc(Cl)c1` (stereo unspecified), the Potency result was “inactive”.
Take `Cc1ccc(Nc2ccc(C(N)=O)cc2[N+](=O)[O-])cc1`: the Potency was 12.6 µM (active).
